Sampled rows, rich in hits. Any-hit rate of the full collection: about 4%.
KKLEB cytotox: CF airway cell cytotoxicity counter-screen | KKLEB CF airway cells viability, ATPlite luminescence, overnight; active compounds read low; cells stimulated with P. aeruginosa culture filtrate | AID 602141 | activity change (cytotoxicity), % at 5 µM | 0.36% of 360,000 active;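 active means corrected activity change at or below -50% at 5 µM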
TROY signal inh: TROY signaling inhibition; Q293 LMP1-TROYcd NF-kB luciferase reporter, 4 h; 0.98% of 360,000 active; inhibition, % at 10 µM;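 active means compounds whose plate-normalised and pattern-corrected inhibition of the luciferase reporter signal at the single screening dose is 50% or more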
HIF-2a inh: blocks HIF-2a reporter activity | 786-0 RCC cells HIF-2a reporter, luciferase luminescence, overnight | inhibition, % at 18.8 µM | 0.72% of 360,000 active;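 active means inhibition of the luminescence signal of 40% or more relative to plate controls, in a single-dose primary screen at 18.75 µM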
TWEAK Fn14 block: blocks TWEAK-Fn14 interaction in a reporter cell assay; TWEAK-stimulated Fn14 reporter cells, luciferase luminescence, 8 h; inhibition, % at 10 µM; 2% of 360,000 active; AID 1159606; in the data active means inhibition above about 50%
CF NFkB inh: blocks PAF-induced NF-kB reporter in cystic fibrosis cells | KKLEB NF-kB-GFP reporter, GFP fluorescence overnight | AID 588850 | inhibition, % at 5 µM | 0.86% of 360,000 active;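 active means at least 50% inhibition at 5 µM, scaled per plate between neutral and stimulator controls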;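 further: PAF is a Pseudomonas aeruginosa culture filtrate used as stimulus; plate controls were PAF-stimulated DMSO wells for no effect and unstimulated DMSO wells for full effect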
Peg3 prom inh: inhibitors of Peg3 promoter. HeLa PEG-Prom luciferase reporter, luminescence, overnight. inhibition, % at 20 µM. 1.7% of 360,000 active. AID 588405;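 active means inhibition of at least 50% at 20 µM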
Numbers without * were called inactive; . = not tested or not shown.

SMILES	KKLEB cytotox	TROY signal inh	HIF-2a inh	TWEAK Fn14 block	CF NFkB inh	Peg3 prom inh
Cc1ccsc1C(=O)OCC(=O)N(C)C1CCCCC1	-0.7	31.9	-209.0	63.0*	12.6	-170.6
Oc1ccc(N=Nc2cccc(C(F)(F)F)c2)cc1C=Nc1ccc(N2CCOCC2)cc1	-9.4	21.1	-36.8	36.4	78.5*	-5.5
CC(C)Oc1ccc(F)cc1-c1cc(C(=O)NCc2ccc(F)cc2)[nH]n1	-14.2	-6.5	15.6	12.7	-21.9	20.1
C=CCn1c2ccccc2c2nnc(SCCN3CCCCC3)nc21	-0.1	-12.9	9.7	-14.7	-28.1	18.7
Cc1ccc(S(=O)(=O)N2CCN(C(=O)C3CCN(c4ncnc5sc(C)c(C)c45)CC3)CC2)c(C)c1	-4.8	41.8	20.6	50.6*	2.9	28.4
O=[N+]([O-])c1ccc(/C=N/N=C/c2ccc([N+](=O)[O-])o2)o1	-46.8	-60.9	23.1	83.9*	82.8*	104.9*
COC(=O)C1N[C@@H]([C@@H](NC(=O)COc2ccccc2)C(=O)NC2CC2)SC1(C)C (some centres not stated)	-12.9	-5.2	-62.3	-0.9	10.9	-12.2
Cc1ccc(NN2C(=O)C=CC2=O)cc1	4.8	35.5	12.5	53.2*	-1.6	7.9
Cc1ccc([N+](=O)[O-])cc1Nc1nc(N2CCCC2)nc(N2CCCC2)n1	-3.6	-5.5	21.2	51.9*	1.2	31.4
CC(NC(=S)N1CCN(c2ccccc2)CC1)c1ccccc1 (configuration not stated)	0.6	7.9	-3.2	64.8*	-6.7	11.2
Cc1ccc(NCc2nc3ccccc3n2C)cc1	-4.7	49.2	-233.5	65.8*	12.4	-224.0
COCCCn1c(SCC(=O)Nc2ccc(C)cc2)nc2ccccc2c1=O	5.6	11.9	5.5	-3.2	-10.6	20.6
COc1ccc(N2CCN(C3CCCN(C(=O)c4cccc(C)n4)C3)CC2)cc1 (configuration not stated)	1.0	-10.8	6.7	4.9	-6.3	9.0
C#CCOCCOCCOCCNc1nc(N2CCN(C(=O)[C@H](CCCN=C(N)N)n3cc(C(N)[C@@H](C)CC)nn3)CC2)nc(N2CCN(C(=O)[C@H](CC(N)=O)n3cc([C@@H](N)CC(N)=O)nn3)CC2)n1 (some centres not stated)	-8.6	13.6	3.9	14.2	9.6	2.8
Cc1ccc(S(=O)(=O)NC(Cc2ccccc2)C(=O)NN)cc1 (configuration not stated)	18.8	16.6	13.1	3.5	20.2	3.8
Cc1nn(-c2ccccc2)c(C)c1NC(=O)COc1ccccc1C#N	-3.0	-6.4	-10.3	-8.5	4.1	0.9
COc1ccc(Cl)cc1CC1(C)C(=O)Nc2c(Cl)cccc21 (configuration not stated)	20.2	6.8	13.6	-3.0	-56.6	0.1
CC(=O)CC(C)(C)n1nnc(-c2ccccc2)n1	4.9	-2.6	-23.3	92.2*	-5.5	-6.8
Cc1ccc(-c2nc(C)c(C(=O)O)s2)cc1	13.0	-16.8	-125.2	62.8*	-27.8	-109.2
CS(=O)(=O)N1CCC(C(=O)Nc2cccc(Cl)c2)CC1	5.0	-1.3	11.2	-7.8	16.0	13.5
Cc1n[nH]c(C)c1CCNC(=O)C1CCC(=O)N(CCc2cccc(F)c2)C1 (configuration not stated)	3.4	-15.8	9.7	58.0*	-16.2	5.2
O=C(Nc1nnc(SCC(=O)N2CCCc3ccccc32)s1)c1ccccc1	-28.6	-76.4	-163.9	-17.5	5.2	-168.4
CCN(C[C@H]1N[C@@](C)(C(=O)OC)[C@H]2C(=O)N(Cc3ccccc3)C(=O)[C@@H]12)C(=O)c1ccc(C)cc1	20.0	5.8	-1.8	12.2	-8.7	-11.4
CC(C)(C)c1ccc(OC(=O)Nc2ccc(O)c(C(=O)O)c2)cc1	10.1	12.7	69.1*	73.1*	-14.0	4.8
Cc1cc(NC(=O)COC(=O)CCS(=O)(=O)c2cc(Cl)ccc2Cl)no1	-4.5	-2.4	2.8	6.0	17.8	0.3
SMILES	KKLEB cytotox	TROY signal inh	HIF-2a inh	TWEAK Fn14 block	CF NFkB inh	Peg3 prom inh
Cc1cc(O)c(C2=Nc3ccccc3SC(c3ccc(Cl)cc3)C2)c(=O)o1 (configuration not stated)	-23.8	75.0*	-77.8	76.6*	14.5	-183.6
Clc1ccc2nc(-c3ccco3)c(Cc3ccccc3)n2c1	-7.0	-0.3	7.3	28.5	37.3	-20.8
NC(=O)c1cccc(-c2coc3c(C(=O)NCCc4ccccc4)cccc23)c1	5.8	-11.7	-149.1	41.5	-8.5	5.0
Cc1ccccc1N(CC(=O)NCc1ccc2c(c1)OCO2)C(=O)CCC(=O)Nc1ccccn1	4.4	-9.3	9.4	-0.1	6.1	6.6
Cc1noc(C)c1CSc1nc2ccccc2nc1NS(=O)(=O)c1ccc(Cl)cc1	-10.8	57.4*	-13.2	18.1	35.0	50.0
COc1ccc(C(=O)Nc2ccccc2N2CCCC2)cc1S(=O)(=O)N1CCOCC1	3.0	-0.6	6.9	0.1	-19.5	12.4
CCOC(=O)c1cccc(NC(=O)CC2Oc3ccccc3NC2=O)c1 (configuration not stated)	-12.4	19.6	12.8	-10.9	-5.8	21.3
COc1ccc2[nH]c(=O)c(CN(Cc3cccs3)S(=O)(=O)c3cccc4nsnc34)cc2c1	-52.9*	23.8	-25.3	26.4	97.9*	65.9*
O=C1N[C@@H](Cc2cn(S(=O)(=O)c3ccc([N+](=O)[O-])cc3)c3ccccc23)C(=O)N[C@H]1Cc1ccccc1	-12.9	-11.4	21.1	30.7	14.1	-1.2
O=C(NC1=NC2CCCCC2N1)c1ccccc1 (configuration not stated)	-1.0	43.6	-19.9	76.3*	-1.8	-17.0
Cn1c(-c2nonc2N)nc2ccccc21	5.5	-4.7	-21.1	-3.9	-18.5	-23.3
COc1ccc(C2N(C(=O)N(C)C)CCN2S(=O)(=O)c2ccc(OC)cc2)cc1 (configuration not stated)	-0.8	15.2	13.9	11.6	-17.4	0.8
COc1cc(/C=N/Nc2ccccc2[N+](=O)[O-])cc(OC)c1O	10.8	-4.4	-95.0	-10.6	-24.0	-71.6
Cc1cccc(C(=O)OCC(=O)NCCN2C(=O)CSC2=O)c1[N+](=O)[O-]	12.1	-4.3	-1.6	-15.2	10.1	3.4
COc1cccc2sc(=NC(=O)CS(=O)(=O)c3ccc(Cl)cc3)n(C)c12	-1.2	0.2	-13.5	9.4	-10.5	18.8
Cc1oc2c(c1C(=O)c1ccc(Cl)cc1)C(=O)C(=O)c1ccccc1-2	-62.2*	38.5	93.8*	90.9*	86.2*	107.0*
O=C(NCCCCCCNC(=O)OCc1ccccc1)OCc1ccccc1	-10.7	-7.5	1.3	4.0	-11.3	1.5
CCOC(=O)N1CCN(S(=O)(=O)c2ccc(Cl)cc2)CC1	1.7	0.1	-3.8	14.4	-18.2	11.6
O=C(CC1C=CCC1)Nc1ccccc1 (configuration not stated)	-0.6	-21.3	-83.0	3.0	23.7	-47.1
